Laboratory results: ChEMBL document CHEMBL1961873, “Compounds: GSK PKIS; Assays: Nanosyn kinase panel” (2012)

Experiments:
[1] = target: Glycogen synthase kinase-3 beta (Homo sapiens) (UniProt P49841); settings: at 1 µM;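 further: reported values are mean percent inhibition of GSK3B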
[2] = target: Homeodomain-interacting protein kinase 1 (Homo sapiens) (UniProt Q86Z02); settings: at 0.1 µM
[3] = target: Homeodomain-interacting protein kinase 1 (Homo sapiens) (UniProt Q86Z02); settings: at 1 µM
[4] = target: T1, Homeodomain-interacting protein kinase 4 (Homo sapiens) (UniProt Q8NE63); settings: at 0.1 µM
T1 sequence (whole entry): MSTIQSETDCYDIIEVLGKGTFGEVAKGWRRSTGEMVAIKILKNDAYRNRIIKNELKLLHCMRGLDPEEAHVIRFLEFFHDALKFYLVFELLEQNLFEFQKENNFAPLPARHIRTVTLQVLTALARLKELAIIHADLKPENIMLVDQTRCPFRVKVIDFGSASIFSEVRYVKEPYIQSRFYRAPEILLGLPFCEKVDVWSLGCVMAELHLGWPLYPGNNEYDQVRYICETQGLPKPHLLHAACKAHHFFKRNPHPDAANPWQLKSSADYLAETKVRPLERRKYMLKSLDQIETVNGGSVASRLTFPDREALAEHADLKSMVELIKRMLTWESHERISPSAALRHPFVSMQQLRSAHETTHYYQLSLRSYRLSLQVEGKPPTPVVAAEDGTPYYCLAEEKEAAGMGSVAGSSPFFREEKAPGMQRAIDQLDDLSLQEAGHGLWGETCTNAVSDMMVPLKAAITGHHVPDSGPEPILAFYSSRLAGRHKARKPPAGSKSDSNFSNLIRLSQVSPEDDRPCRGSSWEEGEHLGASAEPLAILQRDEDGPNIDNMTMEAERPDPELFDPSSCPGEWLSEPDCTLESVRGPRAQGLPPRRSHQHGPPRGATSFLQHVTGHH

[5] = target: T1, Homeodomain-interacting protein kinase 4 (Homo sapiens); settings: at 1 µM
[6] = target: Mitogen-activated protein kinase 9 (Homo sapiens) (UniProt P45984); settings: at 0.1 µM
Chain of Mitogen-activated protein kinase 9 (Homo sapiens) (P45984 whole entry, looked up): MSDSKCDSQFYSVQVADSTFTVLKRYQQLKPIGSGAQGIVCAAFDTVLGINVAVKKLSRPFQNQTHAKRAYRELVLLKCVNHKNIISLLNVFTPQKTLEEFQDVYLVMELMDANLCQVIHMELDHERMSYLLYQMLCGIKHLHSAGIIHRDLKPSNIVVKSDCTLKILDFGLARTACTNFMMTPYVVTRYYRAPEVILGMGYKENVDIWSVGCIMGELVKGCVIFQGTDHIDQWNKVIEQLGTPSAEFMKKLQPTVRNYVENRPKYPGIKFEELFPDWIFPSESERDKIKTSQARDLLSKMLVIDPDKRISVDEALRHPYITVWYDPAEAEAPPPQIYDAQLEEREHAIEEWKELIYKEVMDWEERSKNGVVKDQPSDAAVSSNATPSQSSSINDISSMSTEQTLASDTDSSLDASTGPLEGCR

[7] = target: Mitogen-activated protein kinase 9 (Homo sapiens) (UniProt P45984); settings: at 1 µM
[8] = target: Mitogen-activated protein kinase 1 (Homo sapiens) (UniProt P28482); settings: at 0.1 µM
Chain of Mitogen-activated protein kinase 1 (Homo sapiens) (P28482 whole entry): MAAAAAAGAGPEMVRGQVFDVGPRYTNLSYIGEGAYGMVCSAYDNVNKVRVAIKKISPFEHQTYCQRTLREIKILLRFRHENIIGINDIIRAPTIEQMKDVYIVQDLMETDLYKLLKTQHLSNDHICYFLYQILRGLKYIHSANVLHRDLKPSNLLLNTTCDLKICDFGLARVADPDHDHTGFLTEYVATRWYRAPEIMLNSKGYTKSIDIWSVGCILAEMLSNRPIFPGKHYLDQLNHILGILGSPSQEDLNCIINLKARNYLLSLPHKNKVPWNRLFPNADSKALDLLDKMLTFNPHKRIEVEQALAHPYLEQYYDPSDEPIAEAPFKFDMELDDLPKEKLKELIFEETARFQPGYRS

[9] = target: Mitogen-activated protein kinase 1 (Homo sapiens) (UniProt P28482); settings: at 1 µM
[10] = target: Mitogen-activated protein kinase 3 (Homo sapiens) (UniProt P27361); settings: at 0.1 µM
Chain of Mitogen-activated protein kinase 3 (Homo sapiens) (P27361 whole entry): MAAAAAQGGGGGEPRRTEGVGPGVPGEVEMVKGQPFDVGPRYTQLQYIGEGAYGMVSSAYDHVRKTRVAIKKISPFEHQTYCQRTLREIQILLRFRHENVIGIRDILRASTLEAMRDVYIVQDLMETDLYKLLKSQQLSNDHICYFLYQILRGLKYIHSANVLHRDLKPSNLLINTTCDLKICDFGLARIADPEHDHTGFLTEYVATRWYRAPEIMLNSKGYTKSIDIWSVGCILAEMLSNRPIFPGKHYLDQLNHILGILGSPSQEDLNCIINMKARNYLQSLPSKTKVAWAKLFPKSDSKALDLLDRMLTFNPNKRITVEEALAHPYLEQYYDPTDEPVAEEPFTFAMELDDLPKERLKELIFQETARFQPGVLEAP

[11] = target: Mitogen-activated protein kinase 3 (Homo sapiens) (UniProt P27361); settings: at 1 µM
[12] = target: SRSF protein kinase 3 (Homo sapiens) (UniProt Q9UPE1); settings: at 0.1 µM
Chain of SRSF protein kinase 3 (Homo sapiens) (Q9UPE1 whole entry): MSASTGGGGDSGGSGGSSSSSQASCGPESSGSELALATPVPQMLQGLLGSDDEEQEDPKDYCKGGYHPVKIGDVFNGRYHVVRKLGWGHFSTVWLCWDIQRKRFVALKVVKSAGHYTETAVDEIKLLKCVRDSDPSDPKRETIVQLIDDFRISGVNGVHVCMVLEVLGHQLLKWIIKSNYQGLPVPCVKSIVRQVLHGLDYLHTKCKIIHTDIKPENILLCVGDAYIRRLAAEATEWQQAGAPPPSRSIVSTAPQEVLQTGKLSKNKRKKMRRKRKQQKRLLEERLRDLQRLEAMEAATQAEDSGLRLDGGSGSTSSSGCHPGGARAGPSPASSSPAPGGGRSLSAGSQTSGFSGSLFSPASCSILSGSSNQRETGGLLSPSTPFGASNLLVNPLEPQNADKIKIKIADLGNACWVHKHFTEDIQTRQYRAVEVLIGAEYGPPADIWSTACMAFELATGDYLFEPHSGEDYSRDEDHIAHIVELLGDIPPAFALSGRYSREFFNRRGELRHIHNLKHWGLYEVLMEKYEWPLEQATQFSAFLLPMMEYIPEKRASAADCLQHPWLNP

[13] = target: SRSF protein kinase 3 (Homo sapiens) (UniProt Q9UPE1); settings: at 1 µM
[14] = target: Mitogen-activated protein kinase 14 (Homo sapiens) (UniProt Q16539); settings: at 0.1 µM
Chain of Mitogen-activated protein kinase 14 (Homo sapiens) (Q16539 whole entry): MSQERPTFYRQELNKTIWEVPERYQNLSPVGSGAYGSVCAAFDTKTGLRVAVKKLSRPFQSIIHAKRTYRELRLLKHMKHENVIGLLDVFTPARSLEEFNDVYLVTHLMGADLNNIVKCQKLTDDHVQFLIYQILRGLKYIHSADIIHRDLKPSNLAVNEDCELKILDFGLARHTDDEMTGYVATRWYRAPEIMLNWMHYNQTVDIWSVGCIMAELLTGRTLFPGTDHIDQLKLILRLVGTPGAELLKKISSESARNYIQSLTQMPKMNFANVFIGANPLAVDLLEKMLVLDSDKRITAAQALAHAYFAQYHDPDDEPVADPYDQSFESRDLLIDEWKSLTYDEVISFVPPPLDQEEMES

[15] = target: Mitogen-activated protein kinase 14 (Homo sapiens) (UniProt Q16539); settings: at 1 µM
[16] = target: Mitogen-activated protein kinase 11 (Homo sapiens) (UniProt Q15759); settings: at 0.1 µM
Chain of Mitogen-activated protein kinase 11 (Homo sapiens) (Q15759 whole entry): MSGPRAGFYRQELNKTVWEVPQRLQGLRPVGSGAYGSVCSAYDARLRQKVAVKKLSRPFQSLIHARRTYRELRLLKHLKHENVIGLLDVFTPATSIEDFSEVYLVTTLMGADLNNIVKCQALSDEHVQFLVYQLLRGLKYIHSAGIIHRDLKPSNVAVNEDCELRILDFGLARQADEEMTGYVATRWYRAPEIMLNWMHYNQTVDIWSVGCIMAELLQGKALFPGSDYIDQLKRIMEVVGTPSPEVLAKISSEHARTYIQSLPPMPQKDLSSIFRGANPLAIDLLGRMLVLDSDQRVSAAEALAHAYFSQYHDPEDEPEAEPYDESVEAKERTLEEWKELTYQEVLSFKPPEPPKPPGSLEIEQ

[17] = target: Mitogen-activated protein kinase 11 (Homo sapiens) (UniProt Q15759); settings: at 1 µM
[18] = target: T2, Mitogen-activated protein kinase 13 (Homo sapiens) (UniProt O15264); settings: at 0.1 µM
T2 sequence (whole entry): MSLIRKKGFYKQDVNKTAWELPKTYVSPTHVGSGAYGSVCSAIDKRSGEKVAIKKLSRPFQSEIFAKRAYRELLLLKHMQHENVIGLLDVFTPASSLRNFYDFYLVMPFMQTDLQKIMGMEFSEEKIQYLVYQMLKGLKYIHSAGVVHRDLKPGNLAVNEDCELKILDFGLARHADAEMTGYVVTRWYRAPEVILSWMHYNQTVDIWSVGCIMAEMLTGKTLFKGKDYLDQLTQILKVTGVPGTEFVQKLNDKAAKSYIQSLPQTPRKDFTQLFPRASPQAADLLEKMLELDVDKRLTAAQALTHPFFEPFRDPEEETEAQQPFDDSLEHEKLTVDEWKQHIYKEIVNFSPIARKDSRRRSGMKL

[19] = target: T2, Mitogen-activated protein kinase 13 (Homo sapiens); settings: at 1 µM
[20] = target: T3, Mitogen-activated protein kinase 12 (Homo sapiens) (UniProt P53778); settings: at 0.1 µM
T3 sequence (whole entry): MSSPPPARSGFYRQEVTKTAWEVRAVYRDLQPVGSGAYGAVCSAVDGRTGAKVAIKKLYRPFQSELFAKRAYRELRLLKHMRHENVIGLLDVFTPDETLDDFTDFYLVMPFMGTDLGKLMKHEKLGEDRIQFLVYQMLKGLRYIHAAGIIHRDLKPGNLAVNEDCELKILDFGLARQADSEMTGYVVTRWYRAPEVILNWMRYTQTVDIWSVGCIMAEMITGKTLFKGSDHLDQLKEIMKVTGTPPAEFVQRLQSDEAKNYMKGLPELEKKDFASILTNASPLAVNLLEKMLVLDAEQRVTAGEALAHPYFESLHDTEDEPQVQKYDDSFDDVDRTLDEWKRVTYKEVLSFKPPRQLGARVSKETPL

Chain of Homeodomain-interacting protein kinase 1 (Homo sapiens) (Q86Z02 whole entry, looked up): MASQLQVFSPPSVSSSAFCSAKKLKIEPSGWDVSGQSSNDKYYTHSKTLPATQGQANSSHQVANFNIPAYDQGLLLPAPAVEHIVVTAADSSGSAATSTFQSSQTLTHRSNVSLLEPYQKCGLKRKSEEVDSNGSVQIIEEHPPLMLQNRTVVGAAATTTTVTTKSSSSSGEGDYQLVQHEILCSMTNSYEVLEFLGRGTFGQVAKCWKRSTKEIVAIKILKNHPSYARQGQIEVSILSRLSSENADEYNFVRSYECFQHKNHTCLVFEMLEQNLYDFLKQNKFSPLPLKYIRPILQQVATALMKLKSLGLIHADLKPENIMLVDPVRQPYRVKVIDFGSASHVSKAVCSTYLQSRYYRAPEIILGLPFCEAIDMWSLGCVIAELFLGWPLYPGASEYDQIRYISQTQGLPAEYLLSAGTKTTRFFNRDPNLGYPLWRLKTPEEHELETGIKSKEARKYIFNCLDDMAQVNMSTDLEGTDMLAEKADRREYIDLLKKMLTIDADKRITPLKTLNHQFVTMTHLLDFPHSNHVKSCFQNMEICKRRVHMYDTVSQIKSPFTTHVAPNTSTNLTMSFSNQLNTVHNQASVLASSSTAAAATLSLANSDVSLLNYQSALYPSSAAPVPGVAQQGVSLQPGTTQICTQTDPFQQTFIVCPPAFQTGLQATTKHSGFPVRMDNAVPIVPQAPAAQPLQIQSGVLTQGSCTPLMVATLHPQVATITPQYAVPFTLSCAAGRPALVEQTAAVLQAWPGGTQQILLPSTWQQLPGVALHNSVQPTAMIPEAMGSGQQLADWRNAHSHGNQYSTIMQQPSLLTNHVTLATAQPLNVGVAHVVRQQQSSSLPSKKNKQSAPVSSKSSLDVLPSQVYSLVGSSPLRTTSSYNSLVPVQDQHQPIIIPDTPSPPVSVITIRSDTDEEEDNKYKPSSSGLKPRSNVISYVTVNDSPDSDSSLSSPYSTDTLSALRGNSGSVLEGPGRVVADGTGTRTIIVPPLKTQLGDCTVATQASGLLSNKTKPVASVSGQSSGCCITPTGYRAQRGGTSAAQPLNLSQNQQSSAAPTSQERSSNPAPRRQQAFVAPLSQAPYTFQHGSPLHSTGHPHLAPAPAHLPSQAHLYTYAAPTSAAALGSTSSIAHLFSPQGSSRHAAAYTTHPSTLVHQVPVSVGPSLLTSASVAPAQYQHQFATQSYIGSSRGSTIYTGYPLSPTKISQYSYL
Chain of Glycogen synthase kinase-3 beta (Homo sapiens) (P49841 whole entry, looked up): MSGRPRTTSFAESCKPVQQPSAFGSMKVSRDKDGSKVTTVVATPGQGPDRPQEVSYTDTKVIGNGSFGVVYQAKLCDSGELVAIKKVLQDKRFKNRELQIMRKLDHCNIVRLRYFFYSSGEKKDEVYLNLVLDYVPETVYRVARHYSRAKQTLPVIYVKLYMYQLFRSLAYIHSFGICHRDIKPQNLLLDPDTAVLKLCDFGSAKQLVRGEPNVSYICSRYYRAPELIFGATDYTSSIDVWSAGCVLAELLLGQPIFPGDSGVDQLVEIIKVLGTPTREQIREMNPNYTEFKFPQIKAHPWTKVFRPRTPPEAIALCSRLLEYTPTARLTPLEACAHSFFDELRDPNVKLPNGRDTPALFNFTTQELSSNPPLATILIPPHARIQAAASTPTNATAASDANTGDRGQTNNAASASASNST

| Structure (SMILES) | inhibition [1] [%] | inhibition [2] [%] | inhibition [3] [%] | inhibition [4] [%] | inhibition [5] [%] | inhibition [6] [%] | inhibition [7] [%] | inhibition [8] [%] | inhibition [9] [%] | inhibition [10] [%] | inhibition [11] [%] | inhibition [12] [%] | inhibition [13] [%] | inhibition [14] [%] | inhibition [15] [%] | inhibition [16] [%] | inhibition [17] [%] | inhibition [18] [%] | inhibition [19] [%] | inhibition [20] [%] |
| --- | --- | --- | --- | --- | --- | --- | --- | --- | --- | --- | --- | --- | --- | --- | --- | --- | --- | --- | --- | --- |
| CS(=O)(=O)CCNCc1ccc(-c2ccc3ncnc(Nc4ccc(OCc5cccc(C(F)(F)F)c5)cc4)c3c2)o1 | 3.05 | -0.56 | 2.78 | 0.9 | 7.06 | 3.75 | 7.64 | 5.63 | 5.84 | 4.22 | 5 | -2.18 | -0.47 | 11.9 | 13.9 | 1.8 | 5.06 | 5.4 | 5.66 | 3.43 |
| Cn1c(-c2nonc2N)nc2cnccc21 | 41.6 | 0.83 | 13.9 | 0.63 | 4.4 | 0.7 | 4.16 | -1.97 | 2.95 | 0.55 | 3.9 | -1.11 | -2.32 | 3.4 | 6.34 | 3.09 | 0.59 | 2.23 | 2.42 | 2.62 |
| CS(=O)(=O)CCNCc1ccoc1-c1ccc2ncnc(Nc3ccc(OCc4ccccc4)cc3)c2c1 | 4.28 | -3.84 | 0.14 | 0.57 | 2.87 | 1.1 | 1.84 | 0.72 | 2.14 | 0.52 | 1.25 | -1.87 | -1.49 | 2.69 | 0.9 | 2.25 | 1.9 | 0.46 | -0.76 | 0.71 |
| COc1cc(Nc2ncc(-c3ccccc3)o2)cc(OC)c1 | 11.5 | 1.55 | 17.1 | 2.58 | 12.5 | 3.25 | 3.23 | 10.2 | 6.06 | 5.39 | 5.68 | -1.19 | 1.14 | 6.3 | 5.68 | 2.87 | 5.59 | 5.24 | 4.13 | 3.61 |
| COc1cccc(Nc2nccc(-c3cnn4ncccc34)n2)c1 | 79 | 88.9 | 92.6 | 56.4 | 87.3 | 9.47 | 46.2 | 2.75 | 26.5 | 1.68 | 13.1 | -0.05 | 0.66 | 5.7 | 9.35 | 4.7 | 7.72 | 5 | 15.2 | 1.36 |
| CNC(=O)c1ncccc1Nc1nc(Nc2cc3c(cc2OC)CCCN3C(=O)CN(C)C)nc2[nH]ccc12 | 14.6 | 3.08 | 22.2 | 3.67 | 13.5 | 3.07 | 9.19 | 3.01 | 6.21 | 2.44 | 1.38 | 0.37 | 0.84 | 4.75 | 8.76 | 4.41 | 4.4 | 8.55 | 5.64 | 1.94 |
| CNC(=O)c1sc(-n2cnc3cc(OC)c(OC)cc32)cc1OCc1ccccc1C(F)(F)F | 3.56 | -0.45 | -1.76 | 1.98 | 7.08 | 2.65 | 4.22 | 5.45 | 6.09 | 3.11 | 3.4 | -2.11 | -0.26 | 5.47 | 5.08 | 4.76 | 4.92 | 3.34 | 1.88 | 1.92 |
| O=C(O[C@H]1CN[C@H](C#Cc2cc3ncnc(Nc4ccc5c(cnn5Cc5ccccc5)c4)c3s2)C1)N1CCOCC1 | 3.77 | -3.77 | -1.24 | -1.27 | -0.32 | 0.01 | 0.13 | 0.84 | -0.13 | -0.77 | 1.75 | -1.9 | -0.82 | 0.21 | 0.45 | 1.51 | 4.76 | -1.3 | -2.91 | -1.24 |
| COc1ccc(Nc2ncc(-c3ccccc3)o2)cc1OC | 33 | 8.4 | 28.6 | 3.61 | 22.6 | 2.69 | 8.77 | -0.07 | 1.54 | 1.12 | 1.29 | -1.82 | -2.17 | 4.31 | 5.01 | 1.96 | 4.99 | 0.77 | 2.02 | 4.1 |
| Cc1cc(O)cc(C)c1/C=C/c1cncc(C(=O)OC(C)(C)C)c1 | 7.76 | 2.63 | 7.33 | 1.55 | 2.43 | 1.52 | 1.71 | 2.41 | 4.61 | 1.22 | 5.66 | -1.96 | -3.77 | 5.49 | 6.26 | 1.86 | 5.95 | 2.17 | 1.43 | 2.88 |
| CCCNc1cccc(-n2ncc3c(N/N=C/c4ccncc4)ncnc32)c1 | 68.7 | 2.78 | 13.5 | 4.71 | 27.7 | -0.25 | 6.14 | 1.61 | 1.54 | 1.28 | 3.62 | -0.81 | 0.97 | 1.81 | 7.62 | 4.76 | 25.5 | 0.94 | 3.1 | 0.51 |
| CC1=C(C(=O)Nc2ccc3[nH]ncc3c2)C(c2ccc(F)cc2)N=C(c2ccc(C(F)(F)F)nc2)N1 (stereo not given) | 4.71 | 0.16 | 2.28 | 0.68 | 1.53 | 1.61 | 4.98 | -1.73 | 3.17 | 1.81 | -0.07 | 0.36 | 0.93 | 6.91 | 7.75 | 0.24 | 2.12 | 2.38 | 2.31 | 0.91 |
| NS(=O)(=O)c1ccc(N/N=C2\C(=O)Nc3cccc(CCc4ccncc4)c32)cc1 | 56.4 | -0.6 | 2.62 | 0.72 | 1.64 | -0.3 | 1.61 | 0.92 | 0.88 | -0.55 | -1.26 | -1.55 | -0.36 | 1.13 | 0.21 | 1.91 | 3.6 | 0.17 | -0.27 | 0.4 |
